Screening results deposited in PubChem BioAssay by several laboratories.
This is a sample that favours compounds with a hit; in the whole collection about 22% have one here.
CYP2C9 act: activators of human CYP2C9; activation factor at 5 µM; recombinant CYP2C9, luciferin-H conversion, luminescence; hits give high values; factor 1 = untreated enzyme, 0 = blocked; hit rate 1.4% among 96,000; AID 1024;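 active = activation factor of 2 or more for CYP2C9 at a 5 µM dose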;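 note: 0 = sulfaphenazole-blocked wells and 1 = vehicle-only wells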
Target sequence (P11712 whole entry, looked up): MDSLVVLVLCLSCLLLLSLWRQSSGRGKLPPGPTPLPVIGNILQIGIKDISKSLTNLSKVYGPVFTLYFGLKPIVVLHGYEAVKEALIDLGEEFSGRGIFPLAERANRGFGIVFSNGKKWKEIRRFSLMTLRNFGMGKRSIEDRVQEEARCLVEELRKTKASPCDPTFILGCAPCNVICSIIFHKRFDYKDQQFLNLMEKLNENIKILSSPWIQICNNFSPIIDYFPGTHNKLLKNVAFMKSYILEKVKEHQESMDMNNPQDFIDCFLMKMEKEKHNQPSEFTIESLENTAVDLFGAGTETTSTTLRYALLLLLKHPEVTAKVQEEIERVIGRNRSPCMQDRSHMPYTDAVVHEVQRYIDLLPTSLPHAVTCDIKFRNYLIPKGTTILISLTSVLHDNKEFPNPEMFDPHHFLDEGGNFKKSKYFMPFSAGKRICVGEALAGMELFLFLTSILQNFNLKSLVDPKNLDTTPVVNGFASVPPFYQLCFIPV
Measles CPE: protection of cells from measles virus. Measles virus-infected cells, CPE protection, absorbance. protection (pct of control), % at 4 µM. hit rate 1.5% among 140,000. AID 841; in the data active = protection mostly above about 24%, no sharp cut-off; inactive = mostly below about 26%
CYP2C19 inhib: blocks human cytochrome P450 2C19; P33261; CYP2C19 Supersomes, luciferin-H EGE luminescence, 30 min; inhibition, % at 5 µM; hit rate 21% among 96,000;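 active = CYP2C19 inhibition above a set limit at 5 µM in the primary screen, cut at about 50% in these data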;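 note: plate controls were negative control wells for no effect and 2.5 mM tranylcypromine positive control for full effect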
CYP2C9 inhib: human CYP2C9 inhibition. CYP2C9 Supersomes, luciferin-H conversion, luminescence. hit rate 20% among 96,000. inhibition, % at 5 µM;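 active = blocking of liver enzyme CYP2C9 beyond about 50% at 5 µM, limit read from the data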
CYP2C19 act: cytochrome P450 2C19 (human) activation; recombinant CYP2C19, luciferin-H EGE luminescence; hits give high values; 0 = fully inhibited enzyme, 1 = untreated enzyme; P33261; AID 1025; activation factor at 5 µM; 96,000 tested, under 10 active;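 active = activation factor of at least 2 at 5 µM in the primary screen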;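 note: 0 = wells with 2.5 mM tranylcypromine and 1 = vehicle-only wells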
* marks the source's active call; other numbers are inactive results.

What do the screens show for `CC(=O)NC(C)C(=O)OCc1ccc(Cl)cc1Cl` (configuration not stated)?
CYP2C9 act: 2.7*; Measles CPE: 4.2; CYP2C19 inhib: 59.1*; CYP2C9 inhib: -168.3; CYP2C19 act: 0.4

What do the screens show for `Cc1ccc(NC(=O)CSc2nc3c(cc2C#N)C(=O)CCC3)cc1S(=O)(=O)N(C)C`?
Measles CPE: 7.8

How did Cc1ccc(C(=O)NCCc2nc3ccccc3[nH]2)cc1[N+](=O)[O-] do in these assays?
Measles CPE: 4.8

What do the screens show for `O=S(=O)(Cc1ccccc1Cl)CC(O)COc1ccccc1Cl` (configuration not stated)?
CYP2C9 act: 1.1; Measles CPE: 5.3; CYP2C19 inhib: 37.2; CYP2C9 inhib: -10.5; CYP2C19 act: 0.6

Results for O=C1CC(c2ccco2)CC2=C1C(c1ccccc1)n1nc(C(F)(F)F)nc1N2 (configuration not stated) ?
CYP2C9 act: 0.4; Measles CPE: 6.2; CYP2C19 inhib: 30.0; CYP2C9 inhib: 62.1*; CYP2C19 act: 0.7

What do the screens show for `Cc1cc(C)c(O)c(-c2cc(C(=O)NCc3ccccc3)[nH]n2)c1`?
CYP2C9 act: 0.7; Measles CPE: 8.5; CYP2C19 inhib: 1.8; CYP2C9 inhib: 28.7; CYP2C19 act: 1

What do the screens show for `CCOc1ccc(CCNC(=O)c2cc3sccc3n2C)cc1OCC`?
CYP2C9 act: 0.3; Measles CPE: 12.8; CYP2C19 inhib: 93.7*; CYP2C9 inhib: 66.7*; CYP2C19 act: 0.1

How did Cc1ccccc1N1CCN(C2=NC(=O)/C(=C/c3cn[nH]c3-c3ccccc3)S2)CC1 do in these assays?
Measles CPE: 0.1

Results for COc1ccc(C2=NOC(Cn3c(Cc4ccc(Cl)cc4)nc4c3c(=O)n(C)c(=O)n4C)C2)cc1 (configuration not stated) ?
CYP2C9 act: 0.2; Measles CPE: 15.2; CYP2C19 inhib: 74.4*; CYP2C9 inhib: 81.8*; CYP2C19 act: 0.3

How did CC(C(=O)O)c1ccc(-c2ccccc2)c(F)c1 (configuration not stated) do in these assays?
Measles CPE: 5.9

Results for CCOC(=O)c1nc2ccccc2nc1C ?
Measles CPE: 8.0

What do the screens show for `Cc1ccccc1CS(=O)(=O)Cc1ccc(C(=O)NCc2cccnc2)o1`?
CYP2C9 act: 0.6; Measles CPE: 10.4; CYP2C19 inhib: 78.5*; CYP2C9 inhib: 41.7; CYP2C19 act: 0.2

What do the screens show for `C/C(=N\NC(=O)c1cc(Cl)ccc1O)c1ccc(Br)s1`?
Measles CPE: 32.0

Results for COc1cc(NC(=O)c2cc(C(C)C)on2)c(OC)cc1Cl ?
CYP2C9 act: 0.9; Measles CPE: 0.2; CYP2C19 inhib: 10.2; CYP2C9 inhib: 7.4; CYP2C19 act: 0.9

Results for COC(=O)C1=C(C)NC(C)=C(C(=O)OC)C1c1ccc(NC(C)=O)cc1 ?
CYP2C9 act: 0.5; Measles CPE: 10.2; CYP2C19 inhib: 33.0; CYP2C9 inhib: 52.5*; CYP2C19 act: 0.7

What do the screens show for `O=C(c1ccc(O)cc1)c1ccc(C(=O)c2ccc(O)cc2)cc1`?
CYP2C9 act: 0.3; Measles CPE: 6.4; CYP2C19 inhib: -5.3; CYP2C9 inhib: 68.6*; CYP2C19 act: 1.1

Results for O=c1cc(-c2ccccc2)nc(SCc2ccccc2)[nH]1 ?
CYP2C9 act: 0.8; Measles CPE: 5.8; CYP2C19 inhib: 5.9; CYP2C9 inhib: 15.8; CYP2C19 act: 0.9

How did O=C(/C=C/c1ccccc1)Nn1cnnc1 do in these assays?
CYP2C9 act: 0.5; Measles CPE: -0.3; CYP2C19 inhib: 53.0*; CYP2C9 inhib: 54.4*; CYP2C19 act: 0.5

Results for COc1ccc(CCn2c(N)c(C(=O)NCc3ccco3)c3nc4ccccc4nc32)cc1OC ?
CYP2C9 act: 0.4; Measles CPE: 13.5; CYP2C19 inhib: 77.2*; CYP2C9 inhib: 55.9*; CYP2C19 act: 0.2

What do the screens show for `O=C(NCCc1ccccc1)C(=O)Nc1nccs1`?
Measles CPE: 11.0

What do the screens show for `COc1ccccc1CNC(=O)c1c(O)c2cc(OC)c(OC)cc2[nH]c1=O`?
CYP2C9 act: 1; Measles CPE: 14.8; CYP2C19 inhib: -19.8; CYP2C9 inhib: -4.2; CYP2C19 act: 1.2

Results for COC(=O)c1ccc2c(c1O)C(=O)c1ccccc1C2=O ?
CYP2C9 act: 0.6; Measles CPE: 18.5; CYP2C19 inhib: 59.5*; CYP2C9 inhib: 40.6; CYP2C19 act: 0.4

What do the screens show for `Cc1cccc(N2CCN(C(=O)CSc3ccsc3[N+](=O)[O-])CC2C)c1` (configuration not stated)?
Measles CPE: 2.2

How did CC1CCN(CC(=O)N2CCCc3c2c(=O)oc2ccc(OCc4ccccc4)cc32)CC1 do in these assays?
CYP2C9 act: 0.1; Measles CPE: 18.0; CYP2C19 inhib: 53.3*; CYP2C9 inhib: 89.6*; CYP2C19 act: 0.5

Results for O=C(CCCn1c(SCC(=O)c2ccc(O)c(O)c2)nc2ccccc2c1=O)NCC1CCCO1 (configuration not stated) ?
CYP2C9 act: 0; Measles CPE: 2.7; CYP2C19 inhib: 54.9*; CYP2C9 inhib: 96.3*; CYP2C19 act: 0.5

How did COc1ccc(CNC(=O)COC(=O)c2n[nH]c3ccccc23)cc1 do in these assays?
CYP2C9 act: 0.5; Measles CPE: 8.8; CYP2C19 inhib: 46.3; CYP2C9 inhib: 48.1; CYP2C19 act: 0.5

How did Cc1ccc(C2C3=C(CC(C)(C)CC3=O)Nc3n[nH]c(C)c32)cc1 (configuration not stated) do in these assays?
CYP2C9 act: 0.9; Measles CPE: 6.4; CYP2C19 inhib: 26.5; CYP2C9 inhib: 13.0; CYP2C19 act: 0.7

How did C=CCOC(=O)C1=C(C)OC(N)=C(C#N)C1c1ccc(OC)c(CSc2ccccn2)c1 (configuration not stated) do in these assays?
Measles CPE: 13.0

How did CCC(Oc1ccccc1)C(=O)Nc1ccccn1 (configuration not stated) do in these assays?
CYP2C9 act: 0.6; Measles CPE: 3.1; CYP2C19 inhib: 74.8*; CYP2C9 inhib: 44.4; CYP2C19 act: 0.3

How did Cc1cc(S(=O)(=O)N2CCN(Cc3ccc4c(c3)OCO4)CC2)cc(C)c1N1CCCC1=O do in these assays?
CYP2C9 act: 0.6; Measles CPE: 12.6; CYP2C19 inhib: 16.0; CYP2C9 inhib: 36.3; CYP2C19 act: 0.8

Results for Cc1nn(CC(=O)N2CCN(Cc3ccccc3)CC2)c(=O)c2ccccc12 ?
CYP2C9 act: 1.1; Measles CPE: -0.2; CYP2C19 inhib: 74.9*; CYP2C9 inhib: -12.6; CYP2C19 act: 0.3
